Source: PubChem BioAssay
CYP2C19 act – human CYP2C19 activators, primary screen, biochemical, luminescence. Cytochrome P450 2C19 (Homo sapiens), P33261. recombinant CYP2C19, luciferin-H EGE luminescence; hits give high values; 0 = fully inhibited enzyme, 1 = untreated enzyme. activation factor at 5 µM. 96,000 tested, under 10 active. AID 1025, 2008;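 active means activation factor of at least 2 at 5 µM in the primary screen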
CYP2C19 inhib – blockers of cytochrome P450 2C19 activity – biochemical, luminescence, ADME assay, primary screen. P33261. CYP2C19 Supersomes, luciferin-H EGE luminescence, 30 min. inhibition, % at 5 µM. 96,000 tested, 21% active;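 active means CYP2C19 inhibition above a set limit at 5 µM in the primary screen, cut at about 50% in these data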
CYP2C9 act – human CYP2C9 activators, primary screen, biochemical, luminescence. Cytochrome P450 2C9 (Homo sapiens), P11712. recombinant CYP2C9, luciferin-H conversion; hits give high values; factor 1 = untreated enzyme, 0 = blocked. activation factor at 5 µM. 96,000 tested, 1.4% active. AID 1024, 2008;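 active means activation factor of 2 or more for CYP2C9 at a 5 µM dose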
Target sequence (P11712 whole entry, looked up): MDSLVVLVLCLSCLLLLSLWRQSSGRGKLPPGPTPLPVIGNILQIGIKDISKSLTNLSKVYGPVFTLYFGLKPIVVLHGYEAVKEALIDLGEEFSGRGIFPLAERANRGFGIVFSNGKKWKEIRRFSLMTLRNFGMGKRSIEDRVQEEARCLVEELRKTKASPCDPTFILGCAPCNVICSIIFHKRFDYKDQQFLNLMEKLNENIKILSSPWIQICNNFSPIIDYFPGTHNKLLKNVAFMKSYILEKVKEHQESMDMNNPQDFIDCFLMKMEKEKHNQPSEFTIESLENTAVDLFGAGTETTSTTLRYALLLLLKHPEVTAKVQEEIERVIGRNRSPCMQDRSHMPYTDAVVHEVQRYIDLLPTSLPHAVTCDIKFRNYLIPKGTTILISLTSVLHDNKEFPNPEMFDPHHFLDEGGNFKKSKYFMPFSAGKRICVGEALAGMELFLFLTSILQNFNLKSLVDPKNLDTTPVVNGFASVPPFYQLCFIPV
CYP2C9 inhib – blockers of cytochrome P450 2C9 activity – biochemical, luminescence, ADME assay, primary screen. CYP2C9 Supersomes, luciferin-H conversion. inhibition, % at 5 µM. 96,000 tested, 20% active. AID 777, 2007;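 active means blocking of liver enzyme CYP2C9 beyond about 50% at 5 µM, limit read from the data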
Measles CPE – compounds protecting cells from measles virus cytopathic effect, primary screen, measles RdRp inhibitor project, single point, MLSMR library, absorbance | Measles virus-infected cells, CPE protection | protection (pct of control), % at 4 µM | 140,000 tested, 1.5% active; in the data active means protection mostly above about 24%, no sharp cut-off; inactive means mostly below about 26%
Hits are given with their value; – = inactive; · = no result shown. Hits are enriched below; roughly 22% of the tested compounds scored in any of these assays.

SMILES	CYP2C19 act	CYP2C19 inhib	CYP2C9 act	CYP2C9 inhib	Measles CPE
CCOc1ccc(Cl)cc1CN1CCOCC1	–	–	–	–	–
CCCCC(=O)Nc1cc(NC(=O)CC)ccc1Cl	–	–	–	–	–
O=C(NCCC(=O)N1CCN(c2ncccn2)CC1)c1ccccc1	–	–	–	–	32
Cn1nc(C(F)(F)F)c(C#N)c1N1CCN(c2ccc(F)cc2)CC1	–	78.3	–	82.1	–
O=C(NCc1ccc2c(c1)OCO2)c1ccccn1	·	·	·	·	–
Cc1cccc(N2C(=O)C3CCC(c4ccccc4)CC3C2=O)c1 (centres undefined)	·	·	·	·	–
COc1cc(S(=O)(=O)N2CCOCC2)ccc1NC(=O)c1cc2c(s1)CCC2	–	–	–	68	–
CC(C)C(NC(=O)CN1C(=O)c2ccccc2S1(=O)=O)C(C)C	–	–	–	–	–
CCOC(=O)CSc1nnc(CNC(=O)c2cccs2)n1CCc1ccccc1	–	–	–	–	–
Cc1cccc(NC(=S)N(CCc2nc3cc(C)c(C)cc3[nH]2)Cc2cccnc2)c1	–	–	–	–	–
CCOC(=O)N1CCN(C(=O)CC(=O)Nc2ccc3nc4n(c(=O)c3c2)CCCCC4)CC1	–	–	–	69.4	–
CCOC(=O)CCC(NC(=O)c1ccc(NCN2C(=O)c3ccccc3C2=O)cc1)C(=O)OCC (centres undefined)	–	–	–	55	–
CCN(Cc1ccccc1)C(=O)Cn1cnc2c1c(=O)n(C)c(=O)n2C	–	–	–	–	–
O=C(C[n+]1ccc(-c2nnc3n2CCC3)cc1)c1ccc(Cl)c(Cl)c1	·	·	·	·	–
Cc1ccccc1OCC(O)Cn1c(=N)n(CCN2CCOCC2)c2ccccc21 (centres undefined)	–	–	–	57	–
COc1cccc(NS(=O)(=O)CC23CCC(CC2=O)C3(C)C)c1 (centres undefined)	–	59	–	–	–
Cc1nc(NC(=O)CCCC(=O)Nc2nc(C)c(C)s2)sc1C	–	–	–	81	–
CCN(CC)CCCN1C(=O)C(O)=C(C(=O)c2ccc(C)o2)C1c1ccc(C)o1 (centres undefined)	·	·	·	·	–
O=C(CN1CCN(C(=O)N2CCCCC2)CC1)Nc1ccc(F)cc1	–	–	–	–	–
COc1ccc(S(=O)(=O)N(CC(=O)NC2CC2)C2CCCCC2)cc1Cl	–	59	–	72	–
COc1ccc(OC)c(S(=O)(=O)NC2CCCCC2)c1	–	–	–	–	–
O=C(O)C(Cc1ccccc1)n1cccc1 (centres undefined)	–	–	–	–	·
N/C(=N\OC(=O)COc1ccc(Br)cc1Cl)c1cccnc1	·	·	·	·	–
Cc1ccc(CCN2CC(C(=O)NCCCN3CCOCC3)CC2=O)cc1 (centres undefined)	–	–	–	–	–
O=C(c1ccccc1)N1CCN(Cc2ccccc2Br)CC1	–	98	–	76	–
SMILES	CYP2C19 act	CYP2C19 inhib	CYP2C9 act	CYP2C9 inhib	Measles CPE
CC1Cc2ccccc2N1C(=O)CSc1nnc(Cc2ccccc2)n1CCc1ccccc1 (centres undefined)	–	92	–	93	–
Cc1c(NC(=O)c2ccccc2N(C)S(=O)(=O)c2ccccc2)c(=O)n(-c2ccccc2)n1C	–	–	–	–	–
CC1CCCC(NC(=O)COC(=O)Cc2ccsc2)C1C (centres undefined)	–	64.4	–	–	–
COc1ccc(NC(=O)CN2CCC(C(N)=O)(N3CCCCC3)CC2)cc1	–	–	–	–	–
S=c1[nH]ncn1-c1ccccn1	–	–	–	–	–
Cc1cccc(NC(=O)Cn2cnc3ccc(S(=O)(=O)N4CCC(C)CC4)cc3c2=O)n1	–	–	–	–	–
Nc1ccc(Oc2ccc3nc(-c4ccccc4)c(-c4ccc([N+](=O)[O-])cc4)nc3c2)cc1	–	–	–	56	–
CCN1c2ccccc2NC2N=C(OC)C(c3ccccc3)C21 (centres undefined)	–	–	–	–	–
CCc1ccccc1N1CSC2=C(C#N)C(c3cc(OC)c(OC)cc3OC)CC(=O)N2C1 (centres undefined)	–	–	–	–	–
Cc1sc2nc(SCC(=O)NCCOCCO)n(C)c(=O)c2c1C	–	–	–	–	–
CCCCC(c1nnnn1CCOC)N1CCN(c2cccc(OC)c2)CC1 (centres undefined)	–	69.7	–	53.6	–
COc1cc(Br)cc2cc(C(=O)N3CCCCC3C)c(=O)oc12 (centres undefined)	–	–	–	–	–
Cc1nnc(SCC(=O)NCc2ccc(Cl)cc2)[nH]c1=O	–	–	–	–	–
COC(=O)c1ccc(-c2ccco2)n1Cc1cc(C)ccc1C	–	–	–	–	–
CSc1ccc(S(=O)(=O)NCc2ccc(C)cc2)cc1	–	95	–	–	–
COc1cc(C(=O)NCCOc2ccccc2)c(Br)c(OC)c1OC	–	65.2	–	–	–
Cc1c(C(=O)NCc2ccc3c(c2)OCO3)sc2nc(-c3ccc(F)cc3)cn12	–	–	–	–	–
COc1ccc(-n2cnnc2SCC(=O)c2ccc(S(=O)(=O)N3CCOCC3)cc2)cc1	–	–	–	–	–
CCOc1ccc(NS(=O)(=O)c2cc(OCC(N)=O)c(C)cc2Cl)cc1	·	·	·	·	–
Cc1nc(NC(=O)c2ccccc2)sc1-c1csc(Nc2ccc(F)cc2)n1	–	78	–	–	–
CCCC(=O)N1CCN(c2ccc(NC(=S)NC(=O)CC)cc2)CC1	–	51.2	–	–	–
O=C(CCCCCn1c(=O)[nH]c2ccsc2c1=O)NCc1ccc(F)cc1	–	–	–	88	–
Cc1ccc(NC(=O)CN(C)C(=O)c2ccc(C(F)(F)F)cc2)cc1	·	·	·	·	–
CC(C)NC(=O)C1(c2ccccc2)CC1(Cl)Cl (centres undefined)	·	·	·	·	–
CS(=O)(=O)c1nc(-c2ccc(Br)cc2)cc(-c2ccccc2)c1C#N	–	57.2	–	73.2	–
SMILES	CYP2C19 act	CYP2C19 inhib	CYP2C9 act	CYP2C9 inhib	Measles CPE
Fc1ccc(NC(=S)Nc2ccc(F)c(Cl)c2)cc1Cl	–	98	–	86	–
COc1ccc(N2C(N)=C(C#N)C(c3ccsc3)C3=C2CCCC3=O)c(OC)c1 (centres undefined)	·	·	·	·	–
COc1ccc(F)cc1CN1CCN(C(=O)CCC(=O)Nc2nnc(C(C)C)s2)CC1	–	–	–	–	–
Cc1ccc(C(=O)/C=C/c2cn(CN3CCN(C)CC3)c3ccccc23)cc1	–	–	–	79.2	–
OC(c1ccccc1)(c1ccc(F)cc1)C(c1ccccc1)N1CCOCC1 (centres undefined)	–	69	–	–	–
O=S(=O)(NC(=NC1CCCC1)C(F)(F)F)c1ccccc1	–	66	–	–	–
Cc1cccc(NC(=O)CSCc2c(C)noc2C)c1C	–	73.6	–	–	–
O=C(NCc1cccnc1)c1ccc(CS(=O)(=O)c2ccc(Cl)cc2)o1	–	100	–	93	–
